According to PubChem BioAssay (NCI):
Compounds without any hit were thinned out: in the full panel of roughly 83,000, 20% have a hit.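 Assay: single dose, 48 h. Readout: percent growth (0 = no net growth; negative = cell death). Active: <10.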 Values without a mark were called inactive. Calls of active or inactive are those of the source.

What was measured:
Experiment in all cases: NCI-60 one-dose screen, 48 h (100 = growth as untreated, 0 = no growth, -100 = all killed)
Settings in all cases: 10 µM unless noted
NCI-H23 lung = tested on: NCI-H23 lung
NCI-H226 lung = tested on: NCI-H226 lung
NCI-H322M lung = tested on: NCI-H322M lung
HOP-62 NSCLC = tested on: HOP-62 NSCLC
NCI-H460 lung = tested on: NCI-H460 lung
HOP-92 NSCLC = tested on: HOP-92 NSCLC
NCI-H522 lung = tested on: NCI-H522 lung
A549/ATCC NSCLC = tested on: A549/ATCC NSCLC
786-0 renal = tested on: 786-0 renal
COLO 205 colon = tested on: COLO 205 colon
DU-145 prostate = tested on: DU-145 prostate
K-562 leukemia = tested on: K-562 leukemia
MALME-3M melanoma = tested on: MALME-3M melanoma
MDA-MB-231 breast = tested on: MDA-MB-231 breast
RXF 393 renal = tested on: RXF 393 renal
SF-268 CNS = tested on: SF-268 CNS
SF-295 CNS = tested on: SF-295 CNS
SF-539 CNS = tested on: SF-539 CNS
UACC-257 melanoma = tested on: UACC-257 melanoma
M14 melanoma = tested on: M14 melanoma

Row | SMILES | growth (NCI-H23 lung) | growth (NCI-H226 lung) | growth (NCI-H322M lung) | growth (HOP-62 NSCLC) | growth (NCI-H460 lung) | growth (HOP-92 NSCLC) | growth (NCI-H522 lung) | growth (A549/ATCC NSCLC) | growth (786-0 renal) | growth (COLO 205 colon) | growth (DU-145 prostate) | growth (K-562 leukemia) | growth (MALME-3M melanoma) | growth (MDA-MB-231 breast) | growth (RXF 393 renal) | growth (SF-268 CNS) | growth (SF-295 CNS) | growth (SF-539 CNS) | growth (UACC-257 melanoma) | growth (M14 melanoma)
1 | NC(=O)Nc1ccc2ncnc(Nc3ccc(Cl)cc3)c2c1 | 100% | 99.8% | 18% | 86.2% | 87.9% | 74.2% | 66.2% | 72.5% | 85.9% | 101% | 52% | 71.4% | 117% | 89.3% | 93.7% | 79.7% | 90.7% | 95.7% | 100% | 107%
2 | O=C(Nc1ccc(Cl)cc1F)c1ccccc1O | 17% | 25.6% | 36.3% | 42.6% | 27.5% | -14.5% (active) | 11% | 46.3% | 50.6% | 98.2% | 43.1% | 29.5% | -6.47% (active) | 39.1% | 42.5% | 43.1% | 69.7% | 48.9% | 14.1% | 46.4%
3 | O=S(=O)(Nc1ccc(-c2nc(-c3cccc(OCCN4CCOCC4)c3)c(-c3ccnc(Br)c3)[nH]2)cc1)c1ccccc1 | 35.5% | 48.1% | 53.5% | 40.3% | 28.4% | 22% | 32.8% | 30.4% | 13.2% | 39.3% | 59.5% | 3.42% (active) | 44% | 36.8% | -15.1% (active) | 41.3% | 2.79% (active) | 38.1% | 53.1% | 36.8%
4 | NCCCNc1nc2ccccc2c2c(=O)c3cccc(F)c3sc12 | 50.5% | 64.1% | 46.8% | 48.1% | -57% (active) | 35.8% | 38.7% | 24% | 52.6% | -43.7% (active) | 12.6% | -28.2% (active) | 80% | 6.07% (active) | 52.4% | 45.9% | 72.8% | 44.2% | 93.5% | 10%
5 | COc1cc2cc(Oc3ccc(NC(=O)Nc4ccc(F)c(C(F)(F)F)c4)cc3)c(C)nc2cc1OCCN1CCOCC1 | 0.421% (active) | 36.6% | 60.7% | 24.4% | 7.19% (active) | -12.9% (active) | 13.6% | 12.7% | 35% | -6.62% (active) | 23.3% | 9.96% (active) | 22.7% | 39.6% | 40.3% | 32.1% | 0.809% (active) | 45.1% | 12% | 16.7%
6 | O=C(CCCCCCSc1nc(-c2ccccc2)cc(-c2ccccc2)n1)NO | 27.6% | 56% | 45% | 29.5% | 24.4% | 7.75% (active) | -0.297% (active) | 27.4% | 65% | 25.7% | 36.3% | 11.3% | 14.3% | 40.8% | 6.08% (active) | 62.3% | 41.7% | 53.1% | 29% | 31.7%
7 | O=C(Nc1ccc(-c2nc(-c3cccc(OCCN4CCOCC4)c3)c(-c3ccnc(Br)c3)[nH]2)cc1)c1ccccc1 | 13.3% | 52.8% | 47.4% | -1.45% (active) | 7.26% (active) | 23.2% | 40.7% | 21.9% | -39.4% (active) | -25.2% (active) | 55.6% | 0.946% (active) | -21% (active) | 29.2% | -49.9% (active) | 38.9% | -70.9% (active) | -39.8% (active) | -0.153% (active) | 6.5% (active)
8 | COc1cc2cc(Oc3ccc(NC(=O)Nc4cccc(C(F)(F)F)c4)cc3)c(C)nc2cc1OCCN1CCOCC1 | 15.4% | 57% | 80.4% | 50.8% | 16.4% | 33.9% | 29.3% | 15.8% | 67.3% | 35.5% | 33.5% | 11.6% | 55% | 57.9% | 62% | 55.8% | 26.7% | 73.7% | 31% | 34.3%
9 | CC1(C)C2CC1C1(/C=N/NC(N)=S)C(C2)C(C#N)(C#N)C1(C#N)C#N (stereo not given) | 89.4% | 109% | 98% | 108% | 98.9% | 55.5% | -60.7% (active) | 96.4% | 81.7% | 65.4% | 82.6% | 13.6% | 67% | 57.3% | 71.7% | 97.4% | 111% | 101% | 79.9% | 87.6%
10 | COc1ccc(-c2[nH]ncc2-c2cc3c(c(OC)c2)OCC(=O)N3)cc1 | 30% | 61.8% | 43% | 27.2% | 5.89% (active) | 63% | -47.2% (active) | 35.2% | 27% | -24.9% (active) | 14.8% | 12.6% | 57.3% | 7.86% (active) | -35.1% (active) | 54% | 9.29% (active) | -23.9% (active) | 59.8% | 11.6%
11 | CNc1nc2c(s1)C(c1cccc(F)c1)CC(=O)N2 (stereo not given) | 100% | 90.3% | 99.1% | 93.3% | 106% | 93.4% | 87.4% | 106% | 97.4% | 110% | 106% | 95.6% | 110% | 104% | 93.9% | 94.1% | 104% | 92% | 107% | 106%
12 | COc1ccc(-c2nc(NN)c3c(C)nn(-c4ccc(F)cc4)c3n2)cc1 | 66.9% | 80% | 74.6% | 50.6% | 18.8% | 52.7% | 22.6% | 38.1% | 38.6% | 35.4% | 37.9% | 17.8% | 61.5% | 53.1% | 51% | 46.3% | 27.8% | 36.2% | 45.3% | 26.4%
13 | O=C(N/N=C/c1ccc(Cl)cc1)c1ccc(C(F)(F)F)nc1Nc1cccc(C(F)(F)F)c1 | -36.7% (active) | 21.2% | 8.21% (active) | 43.5% | 6.99% (active) | -0.43% (active) | 8.57% (active) | 19.5% | 23.1% | -12.6% (active) | 13.2% | 1.81% (active) | 50.4% | 16% | 42.6% | 2.52% (active) | -22.9% (active) | 3.47% (active) | 20% | 42.7%
14 | Cc1[nH]c(C(=O)Nc2ccc(C(=O)NCCN)cc2OC(C)C)c(Cl)c1Cl | 79.5% | 93.5% | 53.3% | 59.9% | -55.2% (active) | 29.7% | -6.73% (active) | 47.3% | 44% | -45.7% (active) | 33.8% | -19.3% (active) | 63.3% | -27% (active) | 83.5% | 68.1% | 89.7% | -22.3% (active) | 105% | -31.1% (active)
15 | COc1ccc2nc(NCCCNCCO)c3sc4ccc(F)cc4c(=O)c3c2c1 | 62.7% | 87.9% | 67.8% | 74% | -72.8% (active) | 12.2% | 45.6% | 49.2% | 56.7% | -49.3% (active) | -49.7% (active) | -36.8% (active) | 91.8% | -26.7% (active) | 44.4% | 47.2% | 84.6% | -88.9% (active) | 95.4% | -57.1% (active)
16 | CN1CCN(CC(=O)N2c3cccc4cccc(c34)N(C(=O)CN3CCN(C)CC3)C2c2cn(-c3ccccc3)nc2-c2cccc([N+](=O)[O-])c2)CC1 | 1.14% (active) | 88.2% | 32.9% | -20.2% (active) | 1.88% (active) | 42.9% | -3.45% (active) | 15.7% | -83.4% (active) | -68.5% (active) | 28.7% | -43.9% (active) | -86.7% (active) | -60.9% (active) | -19.1% (active) | 7.89% (active) | -67.1% (active) | -86.1% (active) | -75.9% (active) | -81.7% (active)
